Compound activity as filed in PubChem BioAssay.
The list is a sample of the results.
aSyn UTR act – Activators working through SNCA 5'UTR binding (MLPCN) | actives 7.1% (n = 300,000) | activity score, % (tested at 7.5 µM), hits read low | alpha-synuclein 5'UTR reporter, activators screen; in the data active = activity score below about -60%
* hit, by the source's call.

SMILES	aSyn UTR act
CS/C(N)=N/N=C/c1ccc([N+](=O)[O-])cc1	-133.1*
CCc1ccc(C(=O)Cn2ncc(Cl)c(Cl)c2=O)cc1	-64.0*
O=C(Nc1cccc(O)c1)c1ccc(S(=O)(=O)N2CCCCCC2)cc1	-68.3*
COc1cccc(N=c2oc3ccccc3cc2-c2nc3ccccc3[nH]2)c1	-80.4*
CCCOc1ccc2cc(-c3ccccn3)c(=O)oc2c1	77.2
O=C(N/N=C/C(Cl)=C/c1ccccc1)c1cnccn1	-102.3*
COc1cc(C(=S)N2CCCC2)ccc1OCc1ccc(C)cc1	-116.3*
O=C(CSc1nc2ccccc2[nH]1)Nc1nc(-c2cccc(Br)c2)cs1	-85.3*
CC(=O)c1ccccc1NC(=O)c1ccc2c(c1)NC(=O)C(C)S2 (configuration not stated)	-135.0*
Cn1cc(/C=N\NC(=O)c2cccs2)c2ccccc21	-280.2*
COC(=O)c1ccc(N2OC3(C)C=CC2CC3)cc1 (configuration not stated)	-88.5*
O=C(O)c1cccc(CSc2nnc(-c3ccc(Cl)cc3)o2)c1	54.8
C/C(=N\NC(=O)c1ccccc1O)c1ccc(Br)s1	-161.9*
O=C(N/N=C/c1ccc(OC(=O)c2cccs2)cc1)c1cccc(F)c1	-96.5*
CSc1nc2sc3c(c2c(=O)n1C)CCC(C)C3 (configuration not stated)	-165.5*
COCC1CCN(C(=O)c2cc(COc3ccccc3SC)on2)C1 (configuration not stated)	-79.2*
CCC(=O)Nc1ccc(NC(=O)c2ccco2)cc1	-136.0*
CC(=O)c1ccc(OCc2cc(C(=O)NC(C)CCn3cccn3)no2)cc1 (configuration not stated)	-164.3*
CC1(C)CNC(=O)c2sc(NC(=O)c3ccccc3)nc2C1	-154.9*
CCCC(=NCCc1c(C)[nH]c2ccccc12)C1=C(O)CC(c2ccccc2)CC1=O (configuration not stated)	86.5
Cc1csc(=O)n1CC(=O)OCc1cccc2ccccc12	-90.4*
O=C(Nc1ccc2oc(=O)ccc2c1)c1ccc2ccccc2c1	-66.9*
Cc1cc2nc(-c3ccc(SCC(=O)N4CCc5ccccc54)nc3)[nH]c2cc1C	-220.3*
CCOc1cccc(C=Nc2cc(C)cc(C)c2O)c1O	-84.5*
COc1ccc(NCC(=O)Nc2ccccc2C#N)cc1Cl	-67.9*
SMILES	aSyn UTR act
O=C(NNC(=O)c1ccc(F)cc1F)c1ccc2c(c1)OCO2	-90.2*
Nc1ccc(CCc2nc3ccccc3o2)cc1	-126.0*
O=C(c1cc(COc2cccc(C(F)(F)F)c2)on1)N1C[C@H]2CC[C@H]1C2	-116.9*
Cc1cccc(NC(=O)c2ccccc2O)c1C	-173.9*
Cc1nc(Nc2ccccc2)sc1C(=O)c1ccccc1	-67.8*
CCOc1cccc(/C=N/Nc2ccc(S(=O)(=O)N(CC)CC)cn2)c1O	88.2
O=C(CSc1nnc(NC(=O)c2ccccc2F)s1)NCc1ccc(F)cc1	-83.8*
CCOC(=O)c1sc(=NC(=O)c2ccc(C)cc2)n(C)c1C	-195.9*
O=c1c(Br)c(N2CCCC2)cnn1-c1ccccc1	-138.4*
N#C/C(=C/c1ccc([N+](=O)[O-])cc1)C(=O)Nc1ccccc1O	-133.9*
COc1ccc(-c2nc(N/N=C(\C)c3ccc(O)cc3)c3ccccc3n2)cc1	-91.6*
N#CCc1nc(CSc2nc3ccccc3s2)cs1	-115.7*
CCCCC1CCC(c2nc(-c3cccnc3)no2)CC1 (configuration not stated)	-91.5*
Oc1ccc(-c2csc(Nc3ncccn3)n2)cc1O	-177.8*
COc1ccc(/C=C/c2nnc(NC(=O)C(C)(C)C)s2)cc1	-96.0*
O=C(NCC1CCCO1)C(=O)c1c[nH]c2ccccc12 (configuration not stated)	-72.9*
Cc1nc2cc(NC(=O)c3ccc(Br)s3)ccc2s1	-83.3*
NS(=O)(=O)c1cccc(NC(=O)Nc2ccc(Cl)cc2)c1	-91.9*
Cc1ccc(CC(=O)Nc2cccc(C)n2)cc1	-171.9*
COc1cc(/C=N/OCC(=O)Nc2cc(C)cc(C)c2)ccc1OCc1ccc(Cl)cc1	-128.2*
Cc1ccc(C(=O)Nc2c3c(nn2C(C)(C)C)CS(=O)(=O)C3)cc1[N+](=O)[O-]	-79.3*
CCOC(=O)c1sc(=NC(=O)c2c(F)cccc2F)n(C)c1C	-103.5*
FC(F)(F)c1cccc(N2Cc3ccccc3C2)c1	-71.9*
C(=N\Nc1nc2ccccc2s1)/c1ccccn1	100.9
Cn1cccc1/C=N/NC(=O)c1cccs1	-70.0*
SMILES	aSyn UTR act
COc1ccc2nc(NC(=O)C3CCN(C(=O)c4ccco4)CC3)sc2c1	-73.4*
CN(C)S(=O)(=O)c1ccc(C(=O)Nc2nc3ccccc3[nH]2)cc1	-108.6*
OC1CCN(C(=S)Nc2ccc(Nc3ccccc3)cc2)CC1	-116.3*
Cc1cc(SCC(=O)N/N=C/c2ccc(O)c(O)c2O)c(C)cc1Br	67.5
O=c1[nH]c(/C(Cl)=C/c2cccc(F)c2)nc2cc(C(F)(F)F)ccc12	-161.9*
CC(C)(C)OC(=O)N/N=C\c1ccc(OC(=O)c2ccco2)cc1	-84.4*
CCOC(=O)c1ccc2[nH]c3ccccc3c2c1	-132.6*
CC(=O)c1ccccc1OCCOCCOCCOc1ccccc1C(C)=O	67.3
Cc1cc(C(=O)Nc2ccc([N+](=O)[O-])cn2)cs1	-137.4*
CCCc1nc2oc3ccccc3c(=O)c2c(=O)n1-c1ccc(C)cc1	-83.9*
COc1ccc(C(=O)CSc2nccn2C)c(OC)c1	-79.8*
Cc1ccc(COc2ccccc2C(=S)N2CCCC2)cc1	-76.3*
Oc1c(CN2CCCCC2)cc(COCc2ccccc2)c2cccnc12	91.5
c1ccn2c(c1)nc1c2nc2ccccn21	-189.2*
O=C1C(Cl)=C(NCC2CCCO2)C(=O)N1CCc1ccccc1 (configuration not stated)	-182.6*
CCc1ccccc1NC(=O)c1ccc(-c2csc(C)n2)cc1	-143.0*
CCOc1ccc(/C=C2\CCC(C3CCCC3)C2=O)cc1 (configuration not stated)	-229.3*
CC1(C)CC(CCNC(=O)CCl)(c2ccccc2)CCO1 (configuration not stated)	-63.3*
O=C(Nc1ccccn1)c1ccc(S(=O)(=O)N2CCCCC2)cc1	-121.0*
c1ccc(-c2nnc(-c3ccco3)o2)cc1	-137.4*
S=C(c1ccc(-c2ccc(Cl)c(Cl)c2)o1)N1CCOCC1	-155.2*
COc1cc2ccccc2cc1C(=O)Nc1ccc(N2CCN(C)CC2)cc1	-175.8*
CCn1cc(C(=O)NCCCN(C)C)c(=O)c2cc(F)c(N3CCN(C)CC3)cc21	-64.7*
O=C(N/N=C/c1c(Cl)cccc1Cl)c1n[nH]c2c1CCCC2	-135.4*
COc1cc(OC)cc(-c2nc(-c3cccs3)no2)c1	-139.3*
SMILES	aSyn UTR act
COc1ccc(Oc2ccc(C(F)(F)F)cc2N)cc1	-68.2*
COc1nc(-c2ccccc2)ccc1-c1noc(-c2ccccc2F)n1	-108.8*
O=C(Nc1cccc(Cl)c1)OCc1cncs1	-79.7*
C/C(=N/OC(=O)C1CC1)c1cc(-c2ccc(Cl)cc2)no1	-133.0*
O=C(O)c1ccc2c(c1)C(=O)N(c1ccc(C(=O)OCC(=O)c3ccccc3)cc1)C2=O	-62.5*
O=C(Nc1ccc(Cl)cc1)Nc1ccccc1CC[N+](=O)[O-]	-96.8*
Cc1cccc(Nc2nc(N)c([N+](=O)[O-])c(N3CCCC(C)C3)n2)c1 (configuration not stated)	59.2
Cc1cc(C)c2c(N)c(C(=O)Nc3ccc([N+](=O)[O-])cc3)sc2n1	-144.1*
CC(C)(C)n1ncc2c(=O)n(CC(=O)NC3CCCCC3)cnc21	-108.0*
O=C(CSc1nnc(NC(=O)c2ccc(F)cc2F)s1)NC1CC1	-68.7*
